Measured values published in the supplement of paper PMC6555819.

Tests used:
Experiment in all cases: PBM binding z-score (relative to random genomic background probes); higher = stronger binding; sequences stand for … in GC…GCGATTGACAGCGTAGAATGAAGG
[1] = tested on: FXR:RXRa (NR concentration 270 nM, RXRa partner concentration 90 nM)
Procedure, shortened: (§1)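 Binding z-scores were set against random background probes. The data came from custom Agilent 4×180K protein-binding microarrays carrying double-stranded probes with 34-nt variable regions, incubated 1 h with ligand-free nuclear receptor dimers. Partner-specific antibodies detected binding, and scanned fluorescence was regression-normalized.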

[2] = tested on: LXRa:RXRa (NR concentration 270 nM, RXRa partner concentration 90 nM)
Procedure, shortened: as §1

[3] = tested on: LXRa homodimer (NR concentration 270 nM)
Procedure, shortened: as §1

[4] = tested on: LXRb:RXRa (NR concentration 270 nM, RXRa partner concentration 90 nM)
Procedure, shortened: as §1

[5] = tested on: LXRb homodimer (NR concentration 270 nM)
Procedure, shortened: as §1

[6] = tested on: PPARa:RXRa (NR concentration 270 nM, RXRa partner concentration 90 nM)
Procedure, shortened: as §1

[7] = tested on: PPARg:RXRa (NR concentration 180 nM, RXRa partner concentration 90 nM)
Procedure, shortened: as §1

[8] = tested on: PPARg:RXRa 270nM:90nM, anti-RXR (NR concentration 270 nM, RXRa partner concentration 90 nM)
Procedure, shortened: as §1

[9] = tested on: PPARg:RXRa 30nM:10nM, anti-RXR (NR concentration 30 nM, RXRa partner concentration 10 nM)
Procedure, shortened: as §1

[10] = tested on: PPARg:RXRa 90nM:30nM, anti-RXR (NR concentration 90 nM, RXRa partner concentration 30 nM)
Procedure, shortened: as §1

[11] = tested on: PPARg:RXRa DBDmut IVT, anti-RXR (DBD mutation: RXRa K156A/R161A, NR concentration 270 nM, RXRa partner concentration 90 nM)
Procedure, shortened: as §1

[12] = tested on: PPARg:RXRa IVT, anti-PPARg (NR concentration 270 nM, RXRa partner concentration 90 nM)
Procedure, shortened: as §1

[13] = tested on: PPARg DBDmut:RXRa IVT, anti-PPARg (DBD mutation: PPARg1 K132A/R137A, NR concentration 270 nM, RXRa partner concentration 90 nM)
Procedure, shortened: as §1

[14] = tested on: PPARg DBDmut IVT, anti-PPARg (DBD mutation: PPARg1 K132A/R137A, NR concentration 270 nM)
Procedure, shortened: as §1

[15] = tested on: PPARg homodimer (NR concentration 180 nM)
Procedure, shortened: as §1

[16] = tested on: PXR:RXRa (NR concentration 270 nM, RXRa partner concentration 90 nM)
Procedure, shortened: as §1

[17] = tested on: PXR homodimer (NR concentration 270 nM)
Procedure, shortened: as §1

[18] = tested on: RARa:RXR (NR concentration 270 nM, RXRa partner concentration 90 nM)
Procedure, shortened: as §1

[19] = tested on: RARa homodimer (NR concentration 270 nM)
Procedure, shortened: as §1

[20] = tested on: RARb:RXRa (NR concentration 270 nM, RXRa partner concentration 90 nM)
Procedure, shortened: as §1

Row | Sequence | PBM binding z-score [1] | PBM binding z-score [2] | PBM binding z-score [3] | PBM binding z-score [4] | PBM binding z-score [5] | PBM binding z-score [6] | PBM binding z-score [7] | PBM binding z-score [8] | PBM binding z-score [9] | PBM binding z-score [10] | PBM binding z-score [11] | PBM binding z-score [12] | PBM binding z-score [13] | PBM binding z-score [14] | PBM binding z-score [15] | PBM binding z-score [16] | PBM binding z-score [17] | PBM binding z-score [18] | PBM binding z-score [19] | PBM binding z-score [20]
1 | CCTGCTAGGTCATGGTCAGCTGATCTACAGTATG | 4.51 | 2.68 | -0.139 | 2.21 | -0.492 | 3.96 | 3.02 | 3.1 | 0.862 | 2.09 | 4.74 | 4.18 | 0.184 | 0.177 | 2.39 | 2.18 | -0.463 | 2.89 | -0.136 | 4.21
2 | CATACAGGGTCAGCCAGGCCAGAGTAGGGACGGC | 4.87 | 3.33 | -0.255 | 2.24 | 0.282 | 4.45 | 3.65 | 3.21 | 0.666 | 2.01 | 1 | 2.6 | 0.502 | 0.692 | 1.27 | 2.5 | 0.168 | 3.13 | 0.562 | 4.1
3 | GCTTGTAGATCAAGGCTAAGAAAGACTAAGCTAA | -1.48 | -0.741 | -0.903 | -0.837 | -0.875 | -0.665 | -0.447 | -0.418 | -0.329 | -0.359 | 0.902 | -0.107 | -0.0292 | -0.466 | -1.05 | -0.743 | -0.42 | -0.679 | -0.656 | -0.482
4 | TCTATTAGTTGATTAGGGCAATCGAAACAGCGGA | 0.665 | 0.828 | 0.306 | 0.766 | 0.542 | 0.871 | 0.0917 | 2.06 | 3.7 | 2.93 | 2.23 | 1.29 | 0.785 | 0.869 | 1.1 | 0.568 | 0.192 | 0.781 | 1.56 | 0.778
5 | ATCTGTAGGTTAGCTGGGGTCATTCAGACTAGGC | 3.92 | 6.12 | 3.25 | 4.61 | 1.64 | 4.22 | 2.15 | 3.26 | 0.98 | 2.02 | 2.69 | 2.92 | 1.42 | 1.67 | 2.28 | 6.74 | 4.22 | 6.24 | 1.28 | 3.19
6 | TAATATAGGTAAATGCTAGGTGAAAGTCCGATCT | 0.659 | 0.683 | 0.391 | 0.477 | 0.54 | 2.09 | 2.64 | 2.55 | 1.74 | 1.99 | 5.57 | 5.11 | 2.14 | 2.14 | 1.2 | 0.298 | 0.623 | 0.771 | 1.52 | 0.389
7 | AGAACGATGGCAATGAGTTGATAGCACGGGTGGC | -0.517 | -0.814 | -0.366 | -1.05 | -0.645 | -0.643 | 0.654 | -0.25 | -0.674 | -0.599 | -0.597 | -0.751 | 0.0197 | -0.258 | -0.596 | -0.563 | -0.0123 | -0.325 | -0.149 | -0.604
8 | CCGACTGGGGCAGACAGGTTACCATACCATCCGG | -0.305 | -0.476 | -0.144 | -0.341 | -0.833 | 0.114 | 0.832 | 0.0365 | -0.675 | -0.262 | 1.38 | 1.47 | 0.134 | -1.89 | -0.172 | -0.453 | -0.382 | -0.441 | -0.217 | 0.69
9 | GCAGACAGGTCAAACGCAGGTAACTCAGGGTGGC | 6.46 | 4.96 | 1.47 | 3.62 | 0.592 | 5.06 | 3.15 | 3.59 | 0.933 | 2.14 | 2.15 | 1.91 | 0.427 | -0.842 | 2 | 3.06 | -0.42 | 4.18 | -0.318 | 4.17
